An excerpt weighted towards active compounds, which were near 4.2% of everything screened.
uPA surface inh: qHTS for Inhibitors of Cell Surface uPA Generation | AID 540303, 2011 | Potency, µM (titrated, usually from 38.3 µM), inactives show at the highest dose activity change, negative = inhibition, hits mostly inhibitors | 330,000 compounds, 0.31% hits | cell surface uPA generation assay, qHTS; active means well fitted inhibition curve with a large enough effect; inconclusive means small, poorly fitted or top-dose-only effect; inactive means no such curve, though single readings can be large or run the other way; tested in mouse RAW 264.7 cells; further: potency means the concentration at half of the fitted maximal effect; on the % scale 0 is the no-effect control and ±100 the full control effect; nearly all actives have a fitted effect of over 55% in size
Sfp inh: qHTS Assay for Inhibitors of Bacillus subtilis Sfp phosphopantetheinyl transferase (PPTase). 4'-phosphopantetheinyl transferase ffp (Bacillus subtilis), Q9F4F7. Biochemical Sfp PPTase activity, qHTS. Potency, µM, for the others: largest response in the series, negative = inhibition, actives largely listed as inhibitors. 310,000 compounds, 3.5% hits. AID 1490, 2009;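 further: the enzyme is Sfp with the accession as filed and its product quenches rhodamine fluorescence; potency means the concentration at half of the fitted maximal effect; 0% = enzyme reaction without inhibitor and -100% = no enzyme wells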
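Step 1, compound plus 15 nM Sfp-PPTase, 15 min, room temperature. Step 2, add rhodamine-CoA (5 uM) and BHQ-2-YbbR (12.5 uM). Step 3, read 525/598 nm fluorescence at 0 and 30 min.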
ClpP mod: qHTS Assay for Activators of ClpP. ATP-dependent Clp protease proteolytic subunit (Bacillus subtilis (strain 168)), P80244. purified B. subtilis ClpP, FRET peptide cleavage, 20 min. Potency, µM (titrated, usually from 57.5 µM), inactives show top-dose activity change, negative = active. 340,000 compounds, 1.9% hits. AID 651965, 2013; active means well fitted falling curve with a large enough effect; inconclusive means small, poorly fitted or top-dose-only effect; inactive means no such curve, though single readings can be large or run the other way; further: potency means the concentration at half of the fitted maximal effect; the source files actives as falling curves though it sought activators and does not explain the sign; nearly all actives have a fitted effect of over 65% in size
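Buffer: 100 mM Tris/HCl pH8, 100 mM KCl, 0.05% low protease BSA, 2.5% glycerol, 0.01% Tween-20. ClpP 10 microg/mL final; 20 min RT; delta FRET normalized to ADEP and DMSO controls.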
TCR act: Activators of T cell receptors: qHTS campaign | primary human leukocytes, anti-CD3, IL-2 HTRF, 48 h | Potency, µM (series often up to 9.22 µM), inactives show at the top dose activation of IL-2 secretion, hits mostly activators | 330,000 tested, under 10 active; further: % of control where 0% means no effect
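Compounds are tested in HTS on primary human leukocytes co-incubated with a-CD3 beads for 48 hr. IL-2 output is measured by time-resolved FRET.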
Numbers without * were called inactive; ? = inconclusive; nt = no result shown; [ ] = remark or other dose. Unless noted, the call rests on the fitted dose curve; in most records, active means well fitted curve in the direction sought with a large enough effect; inconclusive means small, poorly fitted or top-dose-only effect, or another doubt; inactive means no such curve, though single readings can be large; an effect the other way counts as inactive or inconclusive.

SMILES	uPA surface inh	Sfp inh	ClpP mod	TCR act
CCn1c(SCC(=O)NC(=O)NCc2ccco2)nc2sc(C)c(C)c2c1=O	-8.0%	25.1µM*	-8.6%	-28.3%
Cc1cccc(NC(=O)c2ccc([N+](=O)[O-])o2)c1C	-11.9%	15.9%	0.5%	0.2%
Cc1cc(=O)oc2ccc(OC(C)C(=O)O)cc12 (centres undefined)	4.5%	16.6%	31.6µM*	-0.8%[46.1 µM]
COc1ccc(NC(=O)COc2ccccc2Cc2ccccc2)cc1S(=O)(=O)N1CCOCC1	-2.7%	nt	-3.3%	-6.1%
CCOC(=O)c1c(NC(=O)Cn2nc(C(F)(F)F)cc2C)sc(C)c1C	-8.5%	14.3%	0.4%	11.6%[46.1 µM]
Cc1ccc(/C=N/Nc2nc(C)cc(C)n2)cc1	-2.4%	79.4µM*	nt	-1.5%
C/C(CC(=O)Nc1ccc(Cl)cc1Cl)=N\NC(N)=S	nt	9.7%	-1.9%	-1.6%
N#Cc1c(Nc2ccccc2Cl)s[nH]c1=O	-8.5%	3.98µM*	nt	3.1%
CCOc1ccccc1-c1nc(C(N)=O)c2c(n1)n(-c1ccc3c(c1)OCO3)c(=O)n2C	nt	nt	-8.7%	nt
Cc1ccc(S(=O)(=O)N(CC(=O)N/N=C/c2cccc3c2OCCO3)c2ccccc2F)cc1	5.5%	17.6%	22.4µM*	-1.7%
CCN1CCN(C(=O)c2cnn(-c3cccc(C)c3)c2C2CCN(C(=O)OC(C)(C)C)CC2)CC1	nt	nt	1.2%	nt
COc1ccc(S(=O)(=O)CCC(=O)NCc2ccc(C)o2)cc1	8.0%	50.1µM*	-2.2%	-0.5%
CCOc1cc(S(=O)(=O)N(CC)CC)c(OCC)cc1-n1cnnn1	nt	9.4%	15.8µM*	0.6%
O=C(NNc1nc2cc3c(cc2s1)OCO3)c1ccc(F)cc1	8.5%	28.2µM*	-1.8%	13.0%
O=C(Cn1c(=O)n(Cc2ccco2)c(=O)c2c3c(sc21)CCCCC3)c1ccccc1	2.4%	56.2µM*	-0.7%	nt
O=C(NC(=S)Nc1ccccc1)c1cccs1	-9.7%	44.7µM*	nt	4.1%
Cc1cc(=O)oc2cc(OCC(=O)N3CCCc4ccccc43)ccc12	-0.3%	6.1%	?	-3.2%
CCOC(=O)N/N=C/c1cn(CCCOc2ccccc2)c2ccccc12	0.3%	2.4%	28.2µM*	-3.8%[46.1 µM]
COc1ccc(C(NC(=O)/C=C/c2ccco2)c2ccc(OC)cc2)cc1	-22.5%	25.1µM*	-5.2%	3.9%[46.1 µM]
COc1ccc(CN(C)C(=O)C2CC(=O)N(c3ccc4c(c3)OCCO4)C2)cc1 (centres undefined)	nt	nt	0.1%	nt
COc1ccc(N2CCC(CNC(=S)Nc3ccc(C)cc3C)C2)cc1 (centres undefined)	?	50.1µM*	-1.5%	0.5%
COc1cc2c(cc1OC)C1=NC(=O)CN1C(SCc1ccccc1)=N2	0.9%	?	22.4µM*	-1.6%
Brc1ccc(C2=CSC3=NCCN23)cc1	-2.2%	10.7%	nt	2.6%
COc1cccc(N2CCN(C(=O)c3ccc4c(Cl)c5c(nc4c3)CCCC5)CC2)c1	nt	nt	-2.0%	nt
COC(=O)[C@]12CCCCC=C1N(Cc1ccc3c(c1)OCO3)C(=O)[C@H](CC(=O)NCc1ccc(C)o1)C2	nt	nt	-0.9%	nt
SMILES	uPA surface inh	Sfp inh	ClpP mod	TCR act
Cc1ccc(NC(=O)Nc2nnc(-c3ccccc3)o2)cc1	2.1%	2.2%	nt	5.1%
CCCC(C)c1nnc(NC(=O)C2CCCO2)s1 (centres undefined)	1.3%	12.6µM*	-2.2%	2.9%
COc1ccc(CN(Cc2ccc(C(=O)O)cc2)C(=S)Nc2ccccc2F)cc1OC	-0.4%	50.1µM*	nt	5.5%
CC(C)(C)CC(C)(C)NC(=O)Nc1cccc([N+](=O)[O-])c1	10µM*	9.9%	-0.7%	-1.1%
O=C(COC(=O)CC1CCCC1)Nc1ccc(Cl)cc1	-1.0%	nt	nt	-12.6%
O=C(CC1(O)C(=O)N(Cc2ccc3c(c2)OCO3)c2ccccc21)c1ccccc1 (centres undefined)	2.3%	4.7%	-0.8%	-0.5%
CCOc1ccc(N(CC(=O)Nc2ccccc2C(=O)NCc2ccco2)S(C)(=O)=O)cc1	nt	9.5%	-15.7%	6.4%
Cc1cc(C)c2c(=O)cc(C(=O)Nc3ccccc3C(F)(F)F)oc2c1	nt	nt	1.9%	nt
COc1ccc(Br)cc1S(=O)(=O)Nc1cc(-c2cn3ccccc3n2)ccc1C	nt	nt	17.8µM*	nt
CCOC(=O)c1sc(=S)n(-c2ccc(C)cc2)c1N	2.2%	39.8µM*	2.0%	-5.2%
Cc1ccc2cc3c(nc2c1)N(Cc1ccco1)CC3	-6.7%	-28.5%	28.2µM*	4.5%
O=C(Nc1ccc2c(c1)C(=O)N(C1CCCCC1)C2=O)C1CCCO1 (centres undefined)	5.3%	3.1%	31.6µM*	-6.3%
COc1ccc(C2(C(=O)Nc3nncs3)CCCC2)cc1	nt	1.6%	1.7%	0.3%
COc1ccccc1NC(=O)c1cc2c(-c3ccccc3)nn(-c3ccccc3)c2s1	nt	nt	4.2%	nt
O=C(N/N=C\c1ccc(-c2ccc([N+](=O)[O-])cc2)o1)c1ccc2c(c1)OCO2	-1.0%	-11.3%	0.6%	-5.8%[46.1 µM]
Cc1cccc(-n2cnc(C(=O)N3CCN(C)CC3)c2)n1	nt	-1.8%	0.8%	-1.1%
CCC(CC)c1nnc(NC(=O)CN2C(=O)c3ccccc3C2=O)s1	2.3%	-9.9%	nt	11.6%
COc1ccc(N2C(S)=C(C#N)C(=O)NC2c2ccc(OC)c(OC)c2)cc1 (centres undefined)	-12.9%	22.4µM*	nt	nt
COc1cc(OC)cc(C2=Nn3c(nnc3-c3ccccc3OC)SC2)c1	nt	-2.4%	nt	nt
Cc1ccccc1C=Nc1ccccc1C(N)=O	-6.1%	-1.9%	28.2µM*	-2.0%[46.1 µM]
COc1cccc2sc(Nc3nc4ccc(NC(C)=O)cc4s3)nc12	-16.9%	?	1.12µM*	1.0%[46.1 µM]
CCOc1cccc(C(=O)c2ccc(O)c(O)c2O)c1	nt	-79.1%	nt	nt
CCNC(=O)/C(C#N)=C/c1c(N2CCN(c3ccccc3)CC2)nc2c(C)cccn2c1=O	-5.3%	15.7%	0.8%	9.1%
C=CCn1c(-c2ccc(OC)cc2)nc2nc3ccccc3nc21	2.5%	8.2%	25.1µM*	-0.7%
COc1ccccc1-c1nc(-c2ccccn2)no1	1.41µM*	-4.1%	-18.8%	1.1%
SMILES	uPA surface inh	Sfp inh	ClpP mod	TCR act
O=C1C=CC(=O)C(C2=C3C(=O)N(CCc4ccccc4)CC(=O)N3CCC2)=C1	4.1%	1µM*	2.0%	0.7%[46.1 µM]
CC(=O)c1cccc(NC(=O)Oc2ccccc2)c1	-3.6%	18.5%	-0.5%	nt
NC1=NC(=O)/C(=C\c2ccc(-c3ccccc3[N+](=O)[O-])o2)S1	nt	nt	-1.9%	nt
O=c1[nH]c(C2CCN(S(=O)(=O)c3ccc(C(F)(F)F)cc3)CC2)nc2c1nnn2Cc1ccccc1	-2.6%	-3.3%	nt	-8.4%
CN1C(=O)c2ccccc2N(C)C1c1ccccc1Cl (centres undefined)	nt	-3.7%	1.3%	2.7%
Cc1cccc(C2C=C(c3ccc(C)c(C)c3)Nc3nnnn32)c1 (centres undefined)	nt	nt	-14.6%	nt
